About 1,200 (0.33%) of roughly 360,000 compounds were called active.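 The calls were made as follows: active = activation above the run's mean compound activation plus 3 SD (cut at about 16% in these data); inactive = the rest.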 Shown is part of a subset that was picked to be rich in actives.
Biological target: Muscarinic acetylcholine receptor M1 (Homo sapiens) (UniProt P11229)
Test: human M1 muscarinic receptor agonists, primary screen, Fluo-8 calcium fluorescence, CHO-K1 cells, HTS (AID 588814);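 also: peak over basal fluorescence ratio within a 140 s kinetic read after compound addition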
Conditions: CHO-K1 hM1, Fluo-8 calcium fluorescence, agonist mode; at 3 µM; active compounds read high; 0% DMSO, 100% acetylcholine EC100

Sequence of Muscarinic acetylcholine receptor M1 (Homo sapiens) (P11229 whole entry, looked up): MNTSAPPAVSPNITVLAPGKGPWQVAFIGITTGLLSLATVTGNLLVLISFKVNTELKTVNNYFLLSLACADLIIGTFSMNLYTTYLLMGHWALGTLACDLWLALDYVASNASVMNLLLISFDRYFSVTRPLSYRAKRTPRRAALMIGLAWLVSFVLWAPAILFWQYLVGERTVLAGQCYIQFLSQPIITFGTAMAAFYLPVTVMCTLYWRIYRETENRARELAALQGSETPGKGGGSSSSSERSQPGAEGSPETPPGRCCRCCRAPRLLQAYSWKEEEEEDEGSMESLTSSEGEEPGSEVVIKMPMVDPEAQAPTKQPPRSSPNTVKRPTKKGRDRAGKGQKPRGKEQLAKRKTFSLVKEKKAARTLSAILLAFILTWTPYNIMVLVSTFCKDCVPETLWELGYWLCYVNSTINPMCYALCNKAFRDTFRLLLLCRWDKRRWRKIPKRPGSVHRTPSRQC

activation, inactive:
COc1ccccc1N1CCN(C(=O)c2cn(-c3ccccc3)nc2-c2cccnc2)CC1 0.62%
CC(C)C[C@H]1CN=C(Nc2ccccc2)N1CC1CCCCC1 -8.04%
O=C(NCCCN1CCCC1=O)C(=O)NCC1OCCN1S(=O)(=O)c1ccc(Br)cc1 (centres undefined) -4.08%
CCOC(=O)C1CCCN(CCSc2ccc(C)cc2)C1 (centres undefined) -6.73%
O=C1CCN(CCCc2ccccc2)CCN1CCO -5.68%
O=C(/C=C/c1ccc(F)cc1)NC(=S)NNC(=O)c1cccnc1 1.15%
O=C(Nc1ccc(F)cc1)C1CCCN(S(=O)(=O)c2ccc(-n3cnnn3)cc2)C1 (centres undefined) -3.35%
Cc1cc(SCC(=O)NCCN2C(=O)CSC2=O)nc2ccccc12 -9.92%
COc1ccc(C(C#N)=C2C=CC(=NO)c3ccccc32)cc1 -8%
CC(NC(=O)Nc1ccccc1)c1ccccc1 (centres undefined) -4.05%
CCc1nc2c(OCCOc3ccccc3)cccn2c1N(C=O)Cc1ccc(OC)cc1 -6.89%
O=C(CNc1cccc(S(=O)(=O)N2CCCCC2)c1)Nc1ccccc1F 2.04%
CCOC(=O)C1(Cc2cccc(OC)c2)CCCN(S(=O)(=O)c2cccnc2)C1 (centres undefined) -1.49%
O=C(CN(Cc1ccccc1)C(=O)CCC(=O)Nc1ccccn1)NCCc1ccccc1 -5.06%
Cc1ccccc1NC(=O)c1cc(S(=O)(=O)N2CCOCC2)cs1 -2.94%
NC(=O)C1CCN(C(=O)c2cn(-c3ccccc3)nc2-c2cccnc2)CC1 -0.33%
O=C1COc2ccc(C(=O)CSc3ccc(Br)cc3)cc2N1 0.13%
Cc1ccc(/C=N/NC(=O)C(NC(=O)c2ccccc2)c2n[nH]c(=O)c3ccccc23)cc1 (centres undefined) -2.92%
COc1ccc(C(c2nnnn2C2CCCC2)N2CCN(C/C=C/c3ccccc3)CC2)cc1 (centres undefined) -7.67%
COCCNc1ncnc2c1nc1n2CCCC1 -3.29%
Cc1ccc(NS(=O)(=O)c2cc3c(cc2C)NC(=O)CO3)cc1 1.51%
CC(C)c1ccc(NC(=O)Cn2ncc3ccccc32)cc1 -2.42%
COc1ccc(OC)c(NC(=O)CN(Cc2ccc(Cl)cc2)S(C)(=O)=O)c1 -5.87%
NNC(=O)COc1ccc(C2SCCS2)cc1 -1.63%
Cc1ccc(NS(=O)(=O)c2ccc3c(c2)NC(=O)CO3)cc1 2.14%
COc1cc(NC(=O)CN2C(=O)NC(C)(c3ccc(OC(F)F)cc3)C2=O)cc(OC)c1OC (centres undefined) 5.37%
COC(=O)c1cc(NS(=O)(=O)c2ccc3c(c2)c(=O)n(C)c(=O)n3C)cc(C(=O)OC)c1 -0.41%
Cc1ccc(SCC(=O)Nc2nncs2)cc1 0.6%
CCOc1ccc(C(=O)NC(C(=O)NCc2ccccn2)C(C)C)cc1 (centres undefined) -5.01%
CN(C(=O)COC(=O)c1ccc(Br)o1)c1c(N)n(Cc2ccccc2)c(=O)[nH]c1=O -3.72%
COc1ccc(NC(=O)Cn2nnc(C(=O)NCCc3ccc(OC)c(OC)c3)c2N)cc1 -1.8%
COc1ccc(NC(=O)C2(C)Cc3c(-c4cccc(NC(C)=O)c4)ccnc3O2)cc1 (centres undefined) -1.09%
CCC(=O)c1ccc(OCC(=O)OCC(=O)N2CCc3ccccc3C2)cc1 -1.8%
C[C@H]1CN([C@@H](C)CO)C(=O)c2cc(C3=CCCCC3)cnc2O[C@@H]1CN(C)C(=O)Cc1ccccc1 -6.56%
Nc1c(C(=O)Nc2ccc3c(c2)OCCO3)nnn1Cc1ccccc1 1.21%
O=C(c1ccccc1)c1cccn1CC(=O)N1CCN(c2ccc(F)cc2)CC1 0.36%
O=C(CN1C(=O)CC(c2ccccc2)S(=O)(=O)c2ccccc21)NC1CCCC1 (centres undefined) -3.97%
Cc1ccc(CN2C(=O)N/C(=C/c3cc(C)n(-c4ccccn4)c3C)C2=O)cc1 -1.17%
CCOC(=O)N1CCN(C(=O)c2nn(-c3ccc(C)cc3)c(=O)c3c2c2ccccc2n3C)CC1 -4.51%
O=c1c2ccccc2c(-c2ccccc2)nn1-c1ccccn1 -1.79%
CCOc1ccc(NS(=O)(=O)c2ccc(C(=O)NC3CCN(Cc4ccccc4)CC3)cc2)cc1 -4.76%
Cc1ccc(S(=O)(=O)NCc2nc3ccccc3c(=O)n2N)cc1 -0.65%
CCOC(=O)C(CC)/C(C)=N\NC(=O)c1cccc(C)c1 (centres undefined) -0.97%
CN(CC(=O)NCCc1ccc(S(N)(=O)=O)cc1)CC(=O)Nc1ccc(Cl)cc1 -1.41%
CCCNC(=O)C1CC(=O)N(c2ccc(OCc3ccccc3)cc2)C1 (centres undefined) 1.07%
COc1ccc(CCCc2nnc(SCc3nc4ccccc4c(=O)[nH]3)n2C)cc1 -15.5%
O=C(Cn1ncc2c3ccccc3n(Cc3ccccc3)c2c1=O)NCc1ccccn1 -0.49%
CCCOc1ccc(F)cc1-c1cc(C(=O)NCc2ccc(F)cc2)[nH]n1 -7.18%
O=C(N=C1SC2CS(=O)(=O)CC2N1Cc1ccccc1)c1ccccc1 (centres undefined) 0.69%
COc1ccc(OC)c(NC(=O)c2cc(-c3cc(F)ccc3OCC3CCCO3)n[nH]2)c1 (centres undefined) -6.22%
OC(c1ccc(F)cc1)c1ncc(-c2cccc(C(F)(F)F)c2)[nH]1 (centres undefined) 6.15%
Cc1ccc(O)c(-c2cc(C(=O)NCc3ccccc3)[nH]n2)c1 -5.25%
Cc1nn(-c2ccccc2)c(NC(=O)c2cccs2)c(-c2ccc(Cl)cc2)c1=O -7.73%
Cc1ccccc1N/C(SCc1ccc(Cl)cc1)=C(/C#N)C(N)=O -7.61%
Cc1[nH]c2ccccc2c1C(=O)COC(=O)c1c(-c2ccccc2)noc1C -5.12%
Cc1sc(NC(=O)C2=COCCO2)c(C#N)c1C -6.11%
CCc1ccc(-c2cc3c(=O)n(CC(=O)NCCCN4CCN(Cc5ccccc5)CC4)nc(C)n3n2)cc1 0.73%
COc1ccc(Cl)cc1NC(=O)CN(C)C(=O)CCCc1c[nH]c2ccccc12 -1.46%
CC(C)CC(=O)NC(=S)NCc1ccccc1 -7.45%
COc1ccc(CCNc2ncnc3nc[nH]c23)cc1OC 3.98%
CCc1ccc(NC(=O)N2CCc3ccccc3C2)cc1 -5.56%
O=S(=O)(c1cccs1)N1CCN(CCOc2ccccc2)CC1 -2.7%
CCOC(=O)[C@H]1[C@H]2COc3cc(OC)ccc3[C@@H]2N2C(=O)N(c3ccc(Br)cc3)C(=O)[C@@]12C -5.08%
Cc1ccc(C(=O)NC2CCN(C(=O)Nc3ccccc3Cl)CC2)cc1 -1.42%
CC(C)(C)NS(=O)(=O)NC(=O)C1=C(N2CCCC2)COC1=O -5.28%
Cc1cc(=O)oc2c3c(cc(OCC(=O)NCC(O)c4ccccc4)c12)OC(C)(C)CC3 (centres undefined) 0.12%
COc1ccc(-n2c(-c3ccc(Cl)cc3)n[nH]c2=S)c(OC)c1 -4.14%
O=C(OCCN=C1NS(=O)(=O)c2ccccc21)c1cccc([N+](=O)[O-])c1 -1.9%
COc1cc(OC)cc(C(=O)NC(C(=O)N2CCC2)C(C)C)c1 (centres undefined) -2.4%
CCc1nc2c(OCCC3CCCCC3)cccn2c1N(C)C(=O)c1ccco1 -9.74%
CCCc1ccc(OCC(=O)NNC(=S)NC(=O)c2ccco2)cc1 4.47%
CC(=O)C[C@@H](O)CC(=O)[C@H]1OC(=O)CCCCCCc2ccccc21 10.4%
CC(C)(C)NC(=O)NC(=O)CN1CCC(Cc2ccccc2)CC1 -13.3%

activation, active:
CCC(C(=O)Nc1ccc(C(C)C)cc1)c1ccccc1 (centres undefined) 29.4%
O=S1(=O)C[C@@H](N2CCN(CCO)CC2)[C@H](COCc2ccccc2)N1 17.3%
Cc1cc(O)ccc1-c1cc(C(=O)NCc2cc(C(F)(F)F)cc(C(F)(F)F)c2)[nH]n1 16.9%
CN(C(=O)CN(CCO)CC(=O)N(C)C(C)(C)Cc1ccccc1)C(C)(C)Cc1ccccc1 27.2%
O=C(/C=C(O)/C=C/c1ccc(O)cc1)/C=C/c1ccc(O)cc1 30%
CC(NC(=O)CSc1nc2c(cc1C#N)CN(C)CC2)c1ccccc1 (centres undefined) 18.6%
COC(=O)c1ccc(CN2CCCC(C(=O)Nc3cccc(-n4cnnn4)c3)C2)cc1 (centres undefined) 37.4%
COc1cccc(CNCCc2c[nH]c3ccccc23)c1OCc1ccccc1F 16.5%
CC(C[N+](C)(C)C)OC(N)=O (centres undefined) 87.5%
Cc1cc2nc3c(=O)n(Cc4ccccc4)c(=O)[nH]c3nc2cc1N 24.8%
CCN(CC)C(=O)C1=C(C)N(Cc2ccc(OC)cc2)C(=O)C(CC(=O)NCCCCc2ccccc2)C1 (centres undefined) 23.1%
Nc1ccc2nc3c(=O)[nH]c(=S)[nH]c3nc2c1 18.4%
CN(C)c1ccc(/C=C2\NC(=S)N(Cc3ccccc3)C2=O)cc1 47.3%
Cc1c2cnn(CC(=O)NCc3ccccn3)c(=O)c2c(C)n1Cc1ccc(Cl)cc1 26%
CCN(CC)CCCC(C)n1c2nc(=O)[nH]c(=O)c-2nc2cc(Cl)ccc21 (centres undefined) 182%
COc1ccc(C(=O)NC(=S)NNC(=O)CCc2ccccc2)cc1 34.7%
CCCc1nc2c(c(=O)c3ccccc3n2C)c(=O)n1C1CCCCCC1 55.4%
O=c1[nH]c2ccccc2n1C1CCN(CCOc2ccccc2)CC1 75.4%
COc1cc(/C=C2/SC(=S)N(Cc3ccccc3)C2=O)cc(OC)c1O 24.3%
COc1cc(OC)c(-n2cc(-c3ccc(Cl)cc3)[nH]c2=O)cc1Cl 58%
Nc1c(C(=O)c2cccs2)sc2nsc(SCCN3CCCCC3)c12 40.6%

From PubChem BioAssay AID588814 (The Scripps Research Institute Molecular Screening Center, 2011)
